Inconclusive results are not listed. Calls of active or inactive are those of the source. Unless noted, the call rests on the fitted dose curve; in most records, active means well fitted curve in the direction sought with a large enough effect in the repeat runs; inconclusive means weak or mixed curves; inactive means no such curve, though single readings can be large; an effect the other way counts as inactive or inconclusive.
What was measured:
[1] = qHTS assay for small molecule agonists of the p53 signaling pathway (AID 651631; calls by dose curve; further: nearly all actives have a fitted effect of over 15% in size)
In short: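 Quantitative high-throughput format: 4,000 p53RE-bla HCT-116 cells/well, 5 h pre-incubation, 16 h compound exposure at 37 °C, 2 h room-temperature substrate step, fluorescence intensity measured.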

[2] = qHTS assay for small molecules that induce genotoxicity in human embryonic kidney cells expressing luciferase-tagged ATAD5 (AID 651632); further: nearly all actives have a fitted effect of over 15% in size
In short: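 Increased luciferase signal from ATAD5-tagged reporter cells indicates DNA-damage-driven ATAD5 induction. HEK293T cells are treated for 16 hr at 37C before detection with Amplite.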

[3] = qHTS assay for small molecule agonists of the p53 signaling pathway - cell viability (AID 651633; calls by dose curve; further: nearly all actives have a fitted effect of over 30% in size; further: potency means the concentration at half of the fitted maximal effect)
In short: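 p53RE-bla cells, seeded at 4,000 per well and rested 5 h at 37 C/5% CO2, received compounds in DMSO for 16 h at 37 C. CellTiter-Glo was then added, and luminescence was read after 30 min at room temperature to gauge cytotoxicity.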

[4] = qHTS assay for small molecules that induce genotoxicity in human embryonic kidney cells expressing luciferase-tagged ATAD5 - cell viability (AID 651634; calls by dose curve; further: nearly all actives have a fitted effect of over 25% in size; further: potency means the concentration at half of the fitted maximal effect)
In short: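 Cytotoxicity counterscreen in HEK293T cells bearing an ATAD5-luciferase reporter: live-cell protease activity measured by CellTiter-Fluor fluorescence after 15.5 hr compound exposure.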

[5] = qHTS assay for small molecule disruptors of the mitochondrial membrane potential - cell viability (AID 720634; calls by dose curve; further: nearly all actives have a fitted effect of over 20% in size; further: potency means the concentration at half of the fitted maximal effect)
In short: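 After overnight attachment at 37 C, HepG2 cells received compound or DMSO vehicle for 1 hr. Viability is then taken from ATP-driven luminescence following a 30 min room-temperature CellTiter-Glo step.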

[6] = qHTS assay to test for compound auto fluorescence at 590 nm (red) in HepG2 cells (AID 720674); further: potency means the concentration at half of the fitted maximal effect
In short: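 Intrinsic compound fluorescence in the red window (Ex/Em 540/590 nm) is measured in attached HepG2 cells exposed for 1 hr, DMSO vehicle as baseline, benchmarked to Rose Bengal sodium.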

[7] = qHTS assay to test for compound auto fluorescence at 535 nm (green) in HepG2 cells (AID 720675)
[8] = qHTS assay to test for compound auto fluorescence at 460 nm (blue) in HEK293 cells (AID 720678)
In short: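 Blue read-out at excitation 405 nm and emission 460 nm follows overnight compound exposure of HEK293 cells at 37C in 5% CO2. Activity is given as auto fluorescence equivalency to triamterene.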

[9] = qHTS assay to test for compound auto fluorescence at 590 nm (red) in HEK293 cells (AID 720679); further: potency means the concentration at half of the fitted maximal effect
In short: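 Red channel, Ex/Em 540/590nm; signal expressed as equivalency to Rose Bengal sodium. HEK293, 2,000 cells/well, 10% dialyzed FBS; 23 nL compound pinned after 4-5 hr attachment; overnight 37C/5% CO2 before reading.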

[10] = qHTS assay to test for compound auto fluorescence at 535 nm (green) in HEK293 cells (AID 720680)
[11] = qHTS assay to test for compound auto fluorescence at 460 nm (blue) in HEK293 cell free culture (AID 720681)
In short: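 Test compounds were pinned into cell-free culture medium (DMEM with 10% FBS) and fluorescence was read directly at Ex/Em 405/460 nm. Signals were expressed as fluorescence equivalents of triamterene, with DMSO vehicle as control.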

[12] = qHTS assay to test for compound auto fluorescence at 535 nm (green) in HEK293 cell free culture (AID 720682)
In short: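 Measurement is a direct plate read of green fluorescence (485 nm in, 535 nm out) after compound addition to serum-supplemented DMEM lacking cells, with fluorescein used to express intensities.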

[13] = qHTS assay to test for compound auto fluorescence at 590 nm (red) in HEK293 cell free culture (AID 720683); further: potency means the concentration at half of the fitted maximal effect
In short: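 Tox21 10K library compounds were pinned into cell-free DMEM with 10% FBS and fluorescence was read at excitation 540 nm. Activity is expressed as Rose Bengal sodium equivalency.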

[14] = qHTS assay to test for compound auto fluorescence at 590 nm (red) in HepG2 cell free culture (AID 720684); further: potency means the concentration at half of the fitted maximal effect
In short: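 Measured in medium alone (MEM containing 10% FBS) following pintool addition of compound; emission at 590 nm with 540 nm excitation, referenced to Rose Bengal sodium.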

[15] = qHTS assay to test for compound auto fluorescence at 535 nm (green) in HepG2 cell free culture (AID 720686)
[16] = target: Glucocorticoid receptor (Homo sapiens) (UniProt P04150); assay: qHTS assay to identify small molecule agonists of the glucocorticoid receptor (GR) signaling pathway (AID 720691; active means well fitted activation curve with a large enough effect in the signal ratio in the repeat runs, not every such curve was filed as active; the % refers to the signal ratio)
In short: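 Agonist mode in a HeLa line carrying a GRE-controlled beta-lactamase reporter. Compounds act for 18 h at 37 C before a 2 h room-temperature FRET substrate step and fluorescence reading.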

[17] = target: Glucocorticoid receptor (Homo sapiens) (UniProt P04150); assay: qHTS assay to identify small molecule antagonists of the glucocorticoid receptor (GR) signaling pathway (AID 720692; active means well fitted inhibition curve with a large enough effect in the signal ratio in the repeat runs, not every such curve was filed as active; the % refers to the signal ratio)
In short: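 Cells plated, rested 4 h at 37 C/5% CO2; compounds in DMSO pin-transferred; dexamethasone added to 5 nM final; 18 h at 37 C; B/G FRET substrate added, 2 h room temperature; fluorescence measured.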

[18] = qHTS assay to test for compound auto fluorescence at 460 nm (blue) in HepG2 cell free culture (AID 720685)
In short: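 Compound (23 nL) or DMSO pinned into cell-free MEM with 10% FBS; blue fluorescence read at 405/460 nm excitation/emission, expressed as auto-fluorescence equivalency to triamterene.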

[19] = qHTS assay to test for compound auto fluorescence at 460 nm (blue) in HepG2 cells (AID 720687)
In short: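 Cells (2,000/well in MEM with 10% FBS) attached overnight at 37 C, then were exposed to compound or DMSO for 1 hr at 37 C, 5% CO2. Fluorescence read at Ex/Em 405/460 nm, expressed as triamterene-equivalent signal.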

Measured: Potency
Tags describe the fitted curve by direction and shape or compound fluorescence and quenching.

Sequence of Glucocorticoid receptor (Homo sapiens) (P04150 whole entry, looked up): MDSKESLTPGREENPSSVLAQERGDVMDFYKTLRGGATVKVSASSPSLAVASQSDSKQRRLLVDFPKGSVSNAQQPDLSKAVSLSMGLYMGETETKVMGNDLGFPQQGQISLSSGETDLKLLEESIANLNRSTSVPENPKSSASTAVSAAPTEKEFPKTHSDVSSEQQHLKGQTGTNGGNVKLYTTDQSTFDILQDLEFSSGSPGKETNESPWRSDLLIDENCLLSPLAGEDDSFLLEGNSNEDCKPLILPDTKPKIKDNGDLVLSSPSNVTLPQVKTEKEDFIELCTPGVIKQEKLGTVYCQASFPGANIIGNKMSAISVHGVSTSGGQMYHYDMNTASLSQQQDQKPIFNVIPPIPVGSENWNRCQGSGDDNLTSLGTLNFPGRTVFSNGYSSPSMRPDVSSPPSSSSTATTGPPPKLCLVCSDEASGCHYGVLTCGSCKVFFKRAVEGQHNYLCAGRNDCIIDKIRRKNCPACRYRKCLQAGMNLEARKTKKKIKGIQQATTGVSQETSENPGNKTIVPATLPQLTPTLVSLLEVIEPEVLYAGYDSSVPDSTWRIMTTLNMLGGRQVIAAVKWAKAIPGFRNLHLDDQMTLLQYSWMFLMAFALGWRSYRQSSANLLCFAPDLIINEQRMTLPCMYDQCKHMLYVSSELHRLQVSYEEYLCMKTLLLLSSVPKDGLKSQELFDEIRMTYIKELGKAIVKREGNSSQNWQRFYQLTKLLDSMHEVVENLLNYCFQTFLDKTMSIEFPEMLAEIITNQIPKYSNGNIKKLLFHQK

CCC(=O)OC(=O)CC
not listed: [18] | [19]
inactive: all other assays above

O=C(/C=C/c1ccccc1)OC/C=C/c1ccccc1
inactive: all assays above

O=S(=O)(O)c1ccc(N=Nc2c(O)ccc3ccccc23)cc1
active: [4] 27.3 µM
not listed: [12] | [17]
inactive: all other assays above

CCN(CC)c1ccc2c(-c3ccc(S(=O)(=O)O)cc3S(=O)(=O)[O-])c3ccc(=[N+](CC)CC)cc-3oc2c1
active: [3] 9.99 µM | [4] 25.1 µM | [5] 70.7 µM | [6] 0.398 µM | [9] 0.501 µM [fluorescent] | [13] 0.794 µM [fluorescent] | [14] 0.355 µM [fluorescent]
not listed: [15]
inactive: all other assays above

O=C(O)c1cccc(C(F)(F)F)c1
inactive: all assays above

CN1CCCCC1CCN1c2ccccc2Sc2ccc(S(C)=O)cc21 (stereo not given)
not listed: [12]
inactive: all other assays above

CCN(CCN)c1cccc(C)c1
not listed: [16] | [17]
inactive: all other assays above
